For six molecules, Potency, activity change, negative = cytotoxicity and max response results are on record in PubChem BioAssay (NCATS).

Records with an inconclusive call do not appear. Active and inactive are the calls of the source. Unless noted, calls follow the shape of the dose curve; as a rule, active = well fitted curve in the direction sought with a large enough effect; inconclusive = small, poorly fitted or top-dose-only effect, or another doubt; inactive = no such curve, though single readings can be large; an effect the other way counts as inactive or inconclusive.

A short description of test [1]: Cell Viability - Hek293 (AID 427;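 active = compounds whose dose-response curve shows a full or clear partial loss of cell viability, called from curve shape rather than a numeric limit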;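 also: potency is read from the fitted curve at half-maximal effect; cells exposed to compound for 40 hours at 37 °C before reading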). The conditions noted are these: qHTS. Summed up:
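HEK293 cells in complete medium were exposed to compound for 40 hr at 37 °C, then cellular ATP was read by CellTiter-Glo luminescence. Data were normalized to DMSO (basal) and 100 uM tamoxifen (100% inhibition), and AC50 came from Hill fits.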
(Quantitative high-throughput screening tests each substance at several concentrations.)

The nature of test [2]: Cell Viability - SK-N-SH (AID 435; calls by dose curve;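 also: potency is read from the fitted curve at half-maximal effect; compound exposure lasted 40 h at 37 °C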). The conditions noted are these: SK-N-SH neuroblastoma cell viability qHTS. Summed up: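 CellTiter-Glo ATP luminescence, 20 min RT read; cells pre-plated 5 hr, compound 40 hr at 37 °C, 1500 cells/well, complete medium. Normalized DMSO = 0, 100 uM tamoxifen = 100% inhibition; Hill-fit AC50.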
Test [3] is described as follows: Cell Viability - N2a (AID 540).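 Also: plate controls were DMSO alone for no effect and tamoxifen control for full effect; nearly all actives have a fitted effect of over 45% in size.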 The conditions noted are these: N2a mouse neuroblastoma cell viability; activity change, negative = cytotoxicity: at 92.2 µM (top of the series). The gist of the method: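 Mouse neuroblastoma N2a cells (1500/well) were preincubated 5 hr at 37 °C, then exposed to compounds for 40 hr at 37 °C in complete medium. Viability was read as intracellular ATP by CellTiter-Glo luminescence; AC50 from Hill fits.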

Test [4] in a line: Cell Viability - H-4-II-E (AID 543). Also: % is scaled to controls: 0 for no effect and ±100 for the full control effect; nearly all actives have a fitted effect of over 35% in size. The conditions noted are these: H-4-II-E rat hepatoma viability; series mostly up to 92.2 µM. The gist of the method:
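Rat hepatoma H-4-II-E cells (1500/well) were plated, incubated 5 hr at 37 °C, then exposed to compounds for 40 hr at 37 °C. Cellular ATP was read by CellTiter-Glo luminescence; AC50 came from Hill-equation fits of concentration-response data.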

Test [5] can be described thus: Cell Viability - SH-SY5Y (AID 544).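 Also: 0% = DMSO alone and -100% = 100 µM tamoxifen; nearly all actives have a fitted effect of over 55% in size.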 The conditions noted are these: SH-SY5Y neuroblastoma cell viability; viability change, negative = cytotoxic: at 92.2 µM (top of the series). The gist of the method:
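Human neuroblastoma SH-SY5Y cells (1500/well) in complete medium were exposed to compounds for 40 hr at 37 °C; intracellular ATP was then quantified by CellTiter-Glo luminescence after 20 min at room temperature. AC50 came from Hill-equation concentration-response fits.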

A short description of test [6]: Cell Viability - LYMP2-001 (AID 921). Also: nearly all actives have a fitted effect of over 70% in size. Also: potency is read from the fitted curve at half-maximal effect. The conditions noted are these: LYMP2-001 lymphoblastoid cell viability; series mostly up to 92.2 µM. Summed up:
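CellTiter-Glo luminescence (intracellular ATP) after 24 hr compound exposure at 37 C, 2500 lymphoblastoid cells/well in complete medium. AC50 fitted with standard Hill equation; tetraoctylammonium bromide positive control.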

Test [7] is described as follows: MultiTox-Fluor Cytotoxicity Assay - LYMP1-001 - Live Cells (AID 947).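 Also: 0% = DMSO only and full inhibition = tetraoctylammonium bromide control.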 The conditions noted are these: LYMP1-001 lymphoblastoid cells, live-cell protease fluorescence viability; series mostly up to 92.2 µM.
Test [8] can be described thus: Cell Viability - LYMP2-005 (AID 967).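 Also: plate controls were DMSO only for no effect and 92 µM tetraoctylammonium bromide control for full effect.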 The conditions noted are these: LYMP2-005 lymphoblastoid cell viability; series mostly up to 92.2 µM. Summed up:
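Steps: seed 2500 LYMP2-005 cells/well, incubate 5 h at 37 C, add compound, incubate 24 h at 37 C, add CellTiter-Glo, wait 30 min at RT, read luminescence. Concentration-response data fitted to Hill equation for AC50.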

Test [9] in a line: Cell Viability - LYMP2-009 (AID 968).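 Also: 0% = DMSO alone and the full-kill end = tetraoctylammonium bromide at 92 µM; nearly all actives have a fitted effect of over 55% in size.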 The conditions noted are these: LYMP2-009 lymphoblastoid cell viability; series mostly up to 92.2 µM.
The nature of test [10]: Cell Viability - LYMP2-015 (AID 971).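 Also: 0% = DMSO only and full effect = 92 µM tetraoctylammonium bromide; nearly all actives have a fitted effect of over 55% in size.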 The conditions noted are these: LYMP2-015 lymphoblastoid cell viability; series mostly up to 92.2 µM. Summed up: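 Human lymphoblastoid cells (2500/well) in complete medium were preincubated 5 hr at 37 C, then compound-treated 24 hr at 37 C. Intracellular ATP was read by CellTiter-Glo luminescence after 30 min at room temperature; AC50 came from Hill-equation concentration-response fits.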

Test [11] can be described thus: Cell Viability - LYMP2-019 (AID 973).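 Also: 0% = DMSO alone and full effect = 92 µM tetraoctylammonium bromide; nearly all actives have a fitted effect of over 55% in size.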 The conditions noted are these: LYMP2-019 lymphoblastoid cell line viability; series mostly up to 92.2 µM. Summed up:
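Human lymphoblastoid cells were seeded at 2500 cells/well, preincubated 5 hr at 37 C, then exposed to compounds for 24 hr at 37 C in complete medium. Intracellular ATP was measured by CellTiter-Glo luminescence; AC50 from Hill fits.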

A short description of test [12]: Cell Viability - LYMP2-021 (AID 974). The conditions noted are these: LYMP2-021 lymphoblastoid cells viability; series mostly up to 92.2 µM. Summed up: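 Human lymphoblastoid cells (2500/well) were preincubated 5 hr at 37 C, then exposed to compounds for 24 hr at 37 C in complete medium. Intracellular ATP was read by CellTiter-Glo luminescence; AC50 came from Hill-equation fits of concentration-response data.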

Test [13] is described as follows: Cell Viability - LYMP2-002 (AID 977).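 Also: compound exposure lasted 24 h at 37 °C; plate controls were DMSO only for no effect and 92 µM tetraoctylammonium bromide for full effect.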 The conditions noted are these: LYMP2-002 lymphoblastoid cell viability, qHTS; series mostly up to 92.2 µM. Summed up: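 Cytotoxicity is scored as concentration-dependent loss of cellular ATP in a human lymphoblastoid line after 24 hr compound treatment at 37 C. AC50 is obtained by modelling concentration-response data with the Hill equation.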

The nature of test [14]: Cell Viability - LYMP2-010 (AID 981). The conditions noted are these: LYMP2-010 lymphoblastoid cell viability, qHTS; series mostly up to 92.2 µM. Summed up: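 Human lymphoblastoid LYMP2-010 cells (2500/well) were preincubated 5 hr at 37 C, then exposed to compounds for 24 hr at 37 C in complete medium. Intracellular ATP was measured by CellTiter-Glo luminescence after 30 min at room temperature; AC50 from Hill-fitted concentration-response.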

Test [15] can be described thus: Cell Viability - LYMP2-012 (AID 982). The conditions noted are these: LYMP2-012 lymphoblastoid cell viability qHTS; series mostly up to 92.2 µM.
Test [16] in a line: qHTS assay for small molecule agonists of retinoid X receptor alpha signaling (AID 588544). The conditions noted are these: HEK293T RXRa-UAS-bla, beta-lactamase reporter, 18 h; 530 nm emission.
Test [17] is described as follows: qHTS assay for small molecule antagonists of retinoid X receptor alpha signaling (AID 588546; active = well fitted inhibition curve with a large enough effect in the signal ratio, with a control signal flat, not every such curve was filed as active; the % refers to the signal ratio;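 also: cells stimulated with 9-cis-retinoic acid as agonist; % is scaled to controls: 0 for no effect and ±100 for the full control effect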). The conditions noted are these: HEK293T RXRa-UAS-bla, beta-lactamase ratio, antagonist mode; measured here: W530 green channel, cytotoxicity proxy. The gist of the method: (§1)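 Beta-lactamase reporter inhibition, read as CCF4 fluorescence ratio (ex 405, em 460/530 nm) after 2 h at RT. HEK293T UAS-bla cells, 2500/well, were stimulated with 9-cis-RA at 500 or 100 nM final alongside test compound for 18 h at 37 C.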

Test [18] has as its target Retinoic acid receptor RXR-alpha (Homo sapiens) (UniProt P19793). Described as above. The conditions noted are these: HEK293T RXRa-UAS-bla, beta-lactamase ratio, antagonist mode. Summed up:
as §1

The nature of test [19]: qHTS assay for small molecule disruptors of the mitochondrial membrane potential - 5 hr assay (AID 651755; calls by dose curve; also: % is scaled to controls: 0 for no effect and ±100 for the full control effect; nearly all actives have a fitted effect of over 40% in size). The conditions noted are these: JC-1-type ratio dye; series mostly up to 92.2 µM. The gist of the method:
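HepG2, 2,000 cells/well, overnight attach; cpd or DMSO 5 hr, 37C/5% CO2; Mito-MPS 30 min 37C; fluor 490/535 + 540/590 nm.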

Test [20] in a line: qHTS assay for small molecule agonists of the antioxidant response element (ARE) signaling pathway measured by Nrf2-dependant transcriptional activity (AID 720636; active = well fitted curve in the direction sought with a large enough effect in the repeat runs; an effect the other way counts as inactive or inconclusive;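 also: HepG2 cells with an ARE-driven luciferase reporter; % of control where 0% means no effect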). The conditions noted are these: ARE-luc HepG2, Nrf2 luciferase reporter, 16 h; series mostly up to 92.4 µM. Summed up:
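Attachment 6 hr at 37 C, then compound versus DMSO vehicle for 16 hr in ARE-luc HepG2 cells (1% dialyzed FBS); luminescence recorded 30 min after ONE-Glo addition at room temperature.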

Sequence of Retinoic acid receptor RXR-alpha (Homo sapiens) (P19793 whole entry, looked up): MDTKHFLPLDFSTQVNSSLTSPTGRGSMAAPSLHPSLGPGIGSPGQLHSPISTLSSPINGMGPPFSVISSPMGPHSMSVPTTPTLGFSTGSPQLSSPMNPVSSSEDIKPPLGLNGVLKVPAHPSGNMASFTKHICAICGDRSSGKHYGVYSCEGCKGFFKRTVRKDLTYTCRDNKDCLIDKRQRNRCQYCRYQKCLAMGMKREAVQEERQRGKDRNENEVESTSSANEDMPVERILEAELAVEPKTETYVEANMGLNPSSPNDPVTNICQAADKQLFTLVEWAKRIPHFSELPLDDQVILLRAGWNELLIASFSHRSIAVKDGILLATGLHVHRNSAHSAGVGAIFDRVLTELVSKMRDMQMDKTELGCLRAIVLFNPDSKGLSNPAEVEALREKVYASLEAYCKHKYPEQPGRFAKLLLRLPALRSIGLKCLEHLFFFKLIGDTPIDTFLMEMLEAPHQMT

`Cc1ccc(C(=O)O)cc1[N+](=O)[O-]`: the Potency in test [1] and in [2] was > 92 µM (inactive) throughout. The activity change, negative = cytotoxicity in test [3] is 4.91% (inactive). Also, the Potency result in [4], in test [5], in [6], in test [7], in test [8] and in test [9] was “inactive” in each case. Further, the Potency entry in test [10], in [11], in test [12], in [13], in [14] and in test [15] was “inactive” throughout. Moreover, the Potency entry in test [19] and in [20] was “inactive” throughout. Further, the max response is 0.231% in [16], -6.14% in [17] and 8.29% (inactive) in [18].

`c1ccc(COCc2ccccc2)cc1`: the Potency in test [1] and in [2] was > 92 µM (inactive) in each case. For the same molecule, the activity change, negative = cytotoxicity in [3] is -4.56% (inactive). Further, the Potency entry in [4], in test [5], in test [6], in [7], in test [8] and in [9] was “inactive” each time. In addition, the Potency result in [10], in test [11], in test [12], in [13], in test [14] and in test [15] was “inactive” each time. In addition, the Potency result in [19] and in test [20] was “inactive” each time. Besides, the figures for the max response in test [16], in [17] and in test [18] were -5.39%, -0.558% and -1.13% (inactive), respectively.

Take `CCCCCCCCC1CO1` (stereo unspecified): the Potency in test [1] and in test [2] was > 92 µM (inactive) in each case. In addition, the activity change, negative = cytotoxicity in test [3] was -1.38% (inactive). The Potency result in test [4], in test [5], in test [6], in [8], in test [9] and in test [10] was “inactive” each time. Also, the Potency entry in test [11], in test [12], in test [13], in test [14], in test [15] and in test [19] was “inactive” in each case. In addition, in test [20], the Potency entry is “inactive”. Besides, the max response was -17.5% in test [16], -6.6% in test [17] and -3.61% (inactive) in [18].

Take `Cc1ccc(N)cc1[N+](=O)[O-]`: the Potency in test [1] and in test [2] was > 92 µM (inactive) throughout. Besides, the activity change, negative = cytotoxicity in test [3] was -8.48% (inactive). In addition, the Potency entry in [4], in test [5], in test [6], in test [7], in test [8] and in test [9] was “inactive” in each case. In addition, the Potency entry in test [10], in test [11], in test [12], in test [13], in test [14] and in test [15] was “inactive” throughout. For the same molecule, the Potency entry in test [19] and in [20] was “inactive” each time. For the same molecule, the figures for the max response in test [16], in test [17] and in [18] were 4.03%, -2.06% and -2.5% (inactive), respectively.

In the case of `Cc1c(N)cccc1Cl`, the Potency in [1] and in [2] was > 92 µM (inactive) each time. Moreover, the activity change, negative = cytotoxicity in test [3] was -8.37% (inactive). Moreover, the Potency entry in test [4], in test [5], in test [6], in [7], in [8] and in test [9] was “inactive” throughout. Moreover, the Potency entry in [10], in test [11], in [12], in test [13], in test [14] and in [15] was “inactive” throughout. Also, the Potency result in test [19] and in test [20] was “inactive” each time. Also, the max response in [16] is 8.41%; in [17] it was 0.883%; in test [18], 1.61% (inactive).

As for `O=[N+]([O-])c1ccc(F)cc1F`, the Potency was > 92 µM (inactive) in test [1], > 92 µM (inactive) in test [2] and 50.1 µM (active) in test [6]. Besides, the activity change, negative = cytotoxicity in test [3] is -8.79% (inactive). In addition, the Potency result in test [4], in test [5], in [7], in [8], in [9] and in test [10] was “inactive” each time. The Potency result in test [12], in test [13], in test [19] and in test [20] was “inactive” throughout. Moreover, the max response was 0.464% in test [16], -4.17% in test [17] and 10.7% (inactive) in test [18].
